Measurements as given in PubChem BioAssay AID624298 (National Center for Advancing Translational Sciences (NCATS), 2012).
Results filed as inconclusive are left out. Values without a mark were called inactive. Active and inactive are the calls of the source. Calls follow the shape of the dose curve; as a rule, active = well fitted activation curve with a large enough effect; inconclusive = small, poorly fitted or top-dose-only effect; inactive = no such curve, though single readings can be large or run the other way.
Potency is read from the fitted curve at half-maximal effect.

Assay: Activators of T cell receptors: Hit Validation; as to activation: 0% is about no effect
Conditions: primary human leukocytes, cytokine release by HTRF, 48 h, TCR-stimulated with anti-CD3 beads; series mostly up to 46.1 µM; activation: at the top concentration
Procedure, shortened: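 Readout is IL-2 secretion by HTRF, measured after 48 hr in which primary human leukocytes received compound together with a-CD3 beads as the only TCR stimulus.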
For `CCOc1cc(/C=N/NC(=S)Nc2ccccc2C(F)(F)F)ccc1OCC(=O)N1CCOCC1`, the “activation” value was 5.35%. With `S=c1[nH]c2ccccc2n2c(=S)[nH]nc12` the Potency was 11.2 µM (active). In the case of `CCN1CNC(=S)N(Cc2ccccc2)C1`, the “activation” value is reported as 4.1%. For `CCOC(=O)c1c(NC(=O)c2ccc(N3C(=O)C4C5C=CC(C5)C4C3=O)cc2)sc2c1CCCC2` (stereo not drawn), the “activation” value was -5.99%. In the case of `COc1ccc(Cl)cc1NC(=O)CN1C(=O)NC(C)(Cc2ccc(OC)c(OC)c2)C1=O` (stereo not drawn), the “activation” value is reported as 5.98%. For `Cc1cc(Cl)ccc1OCC(=O)OCC(=O)Nc1cccnc1Cl`, the “activation” value was 4.56%. For `CC(C)N1C(=O)C(=O)N(CC(=O)N2CCc3ccccc32)C1=O`, the “activation” value was 9.24%. For `CC[n+]1ccc(/C=C/c2ccc(N(C)C)cc2)c2ccccc21`, the Potency was 4.45 µM (active). With `C=CCNC(=S)Nc1ccc2nsnc2c1` the “activation” value was 22%. For `Cc1ccc(S(=O)(=O)N(C)/N=C/C=C/c2ccccc2)cc1`, the “activation” value was 8.67%. In the case of `COc1ccccc1N1CCN(CCCC(=O)c2ccc(F)cc2)CC1`, the “activation” value is reported as 4.45%. In the case of `COc1cc(OC)cc(C(=O)Nc2ccc(S(=O)(=O)N3CCOCC3)cc2)c1`, the “activation” value is reported as 17.4%. With `CCC(/C=C1\Sc2ccc(OC)cc2N1CCO)=C\c1sc2ccc(OC)cc2[n+]1CCO` the Potency was 9.96 µM (active). For `CSCCC(NC(=O)c1ccco1)C(=O)NCC1CCCO1` (stereo not drawn), the “activation” value was -4.79%. In the case of `Nn1c(SCc2ccccc2F)nnc1-c1ccccn1`, the “activation” value is reported as 6.47%. In the case of `Cc1ccc(S(=O)(=O)NC23CC4CC(CC(C4)C2)C3)cc1`, the “activation” value is reported as 4.65%. In the case of `O=C(O)c1ccc(NC(=O)C(c2ccccc2)c2ccccc2)cc1`, the “activation” value is reported as 9.22%. For `O=C(c1cc(-c2ccc(F)cc2)nc2ccccc12)N1CCN(C2CCS(=O)(=O)C2)CC1` (stereo not drawn), the “activation” value was -0.39%.
